Data published in PubChem BioAssay (NCATS).
Several values for one entry are separate records, joined by “and”; a condition that tells them apart may be missing. Identical values can stand only once.

target: Glucocorticoid receptor (Homo sapiens) (UniProt P04150); assay: GR-EFC Redistribution (AID 451); details: CHO-K1 GR-EFC translocation, beta-gal luminescence, 2 h
Text: NIH Molecular Libraries Screening Centers Network [MLSCN]
NIH Chemical Genomics Center [NCGC]
The glucocorticoid receptor (GR) is a cytoplasmic receptor that belongs to the nuclear receptor family of ligand-dependent transcription factors. Upon glucocorticoid binding to its receptor, the glucocorticoid-GR complex translocates into the nucleus, where it binds as a dimer to specific DNA sequences (glucocorticoid response elements), enhancing or suppressing transcription of a wide variety of glucocorticoid-responsive genes. In addition to their important roles in normal physiology and metabolism, glucocorticoids are administered exogenously as treatments for a wide variety of allergic, autoimmune, and neoplastic conditions. Identification of compounds that modulate aspects of GR signalling would be useful in dissecting glucocorticoid response pathways as well as developing GR modulators with more targeted clinical effects.
Traditionally, GR modulators have been identified using receptor binding or direct transactivation assays. However, assays for glucocorticoid-dependent nuclear translocation can also be used to screen for compounds affecting GR signaling.
Immunocytochemical staining has been used to assay for GR translocation, but is not suitable for high throughout screening due to the multiple reagent addition and wash steps required. Recently, a novel cell-based GR assay in Enzyme Fragment Complementation (EFC) format was developed by DiscoveRx (Fremont, CA). The assay uses EFC of b-galactosidase (b-gal) as an indicator of GR-translocation in engineered CHO-K1 biosensor cells. The enzyme acceptor (EA) fragment of b-gal resides in the nucleus , as designed through the use of a proprietary set of sequence additions and modifications. The small peptide enzyme donor (ED) fragment of b-gal is fused directly to the C-terminus of GR, and is localized in the cytoplasm is the absence of receptor signaling. Upon binding to a GR ligand, the complex translocates to the nucleus, where intact enzyme activity is restored by complementation and b-gal activity is detected. We optimized this GR-EFC assay in homogenous 1536-well plate assay format for high throughput screening.
NCGC Assay Protocol Summary:
CHO-K1 cells stably expressing NLS-enzyme acceptor fragment (EA) of b-gal and GR-enzyme donor (ED) fragment of b-gal were maintained in F12 medium (Invitrogen, Carlsbad, CA) at 37 Celsius degrees under a humidified atmosphere containing 5% CO2 and 95% air. The medium contained 10% FBS, 2 mM L-glutamine, 50 U/ml penicillin 50 ug/ml streptomycin, and 250 ug/ml hygromycin and 500 ug/ml G418 (Invitrogen).
GR-translocation was measured beta-gal enzyme activity using the PathHunter Detection Kit containing cell membrane permeablizing reagent and beta-gal substrate (DiscoveRx, Fremont, CA). All compounds were screened as titrations from 0.6 nM to 46 uM final concentration. The assay was performed in 1536-well format as follows:
5 uL cell suspension (1,000 cells)/well
Incubation at 37 Celsius degrees for two hours
1.25 uL 1X detection buffer from the kit supplied by DiscoveRx
Incubation at room temperature for one hour
Read plate in luminescence mode in ViewLux plate reader (PerkinElmer)
Keywords: NIH Roadmap, MLSCN, MLI, MLSMR, GR-EFC, GREFC, qHTS, NCGC
Potency means the concentration at half of the fitted maximal effect.

Chain of Glucocorticoid receptor (Homo sapiens) (P04150 whole entry, looked up): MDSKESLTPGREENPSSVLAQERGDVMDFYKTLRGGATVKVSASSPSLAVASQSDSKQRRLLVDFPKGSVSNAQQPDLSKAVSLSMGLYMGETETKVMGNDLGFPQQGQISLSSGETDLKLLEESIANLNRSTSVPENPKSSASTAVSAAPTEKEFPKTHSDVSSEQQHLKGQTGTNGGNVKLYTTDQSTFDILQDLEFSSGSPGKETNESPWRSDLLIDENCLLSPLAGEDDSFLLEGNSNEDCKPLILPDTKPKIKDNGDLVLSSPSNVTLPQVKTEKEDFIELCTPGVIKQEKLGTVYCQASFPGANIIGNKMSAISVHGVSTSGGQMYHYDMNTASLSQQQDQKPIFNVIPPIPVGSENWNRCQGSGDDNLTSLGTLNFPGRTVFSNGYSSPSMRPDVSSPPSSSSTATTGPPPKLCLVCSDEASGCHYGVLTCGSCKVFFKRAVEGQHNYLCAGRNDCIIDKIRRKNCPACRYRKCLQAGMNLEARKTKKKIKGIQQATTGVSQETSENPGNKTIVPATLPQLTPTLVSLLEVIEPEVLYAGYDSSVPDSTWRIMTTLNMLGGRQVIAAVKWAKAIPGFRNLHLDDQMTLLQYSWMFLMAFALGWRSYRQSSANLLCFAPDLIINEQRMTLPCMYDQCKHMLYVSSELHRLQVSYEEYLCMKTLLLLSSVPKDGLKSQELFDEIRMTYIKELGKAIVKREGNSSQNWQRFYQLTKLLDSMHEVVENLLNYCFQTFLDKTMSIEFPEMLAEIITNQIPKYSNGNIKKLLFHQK

Potency, inactive:
COc1cccc(Cn2c(=O)c(-c3ccc(Cl)cc3)nc3cnc(N4CCN(C)CC4)nc32)c1 > 46 µM
c1cn(-c2cc(-c3ccc4c(c3)OCO4)ncn2)cn1 > 46 µM
O=C(Nc1ccccc1)N1CCCC2(CCN(S(=O)(=O)c3ccccc3)CC2)C1 > 46 µM
COC(=O)N1CCC[C@@]2(CCN(Cc3nccs3)C2)C1 > 46 µM
CN1CCN(c2ncc3ncc(=O)n(-c4ccccc4)c3n2)CC1 > 46 µM
COc1ccccc1CNc1cc(-c2ccccc2C(F)(F)F)ncn1 > 46 µM
COc1ccccc1CNc1ccnc(-c2ccc(N(C)C)cc2)n1 > 46 µM
COc1ccccc1-c1nccc(Nc2ccc(F)cc2)n1 > 46 µM
CN(Cc1ccco1)c1cc(-c2cccnc2)ncn1 > 46 µM
O=C(c1ccncc1)N1CCC2(CCCN(c3ncccn3)C2)CC1 > 46 µM
COc1ccccc1-c1cc(NCc2cccs2)ncn1 > 46 µM
COc1ccccc1CN1CCCC2(CCN(C(=O)c3cccc(F)c3)CC2)C1 > 46 µM
C[C@@](N)(Cc1ccc(O)cc1)C(=O)O > 46 µM
CCNc1ncc2nc(-c3ccc(F)cc3)c(=O)n(CCC#N)c2n1 > 46 µM
c1ccc(CNc2cc(-c3ccoc3)ncn2)cc1 > 46 µM
COc1cccc(Cn2c(=O)c(-c3cccs3)nc3cnc(OC)nc32)c1 > 46 µM
O=C(c1ccco1)N1CCC2(CCCN(Cc3ccccc3)C2)CC1 > 46 µM
COc1ccccc1CNc1ccnc(-c2cccc(C#N)c2)n1 > 46 µM
COc1ccc(-c2nc3cnc(OC)nc3n(Cc3ccc(F)cc3)c2=O)cc1 > 46 µM
Cc1cnc(CNc2ccnc(-c3ccc(N(C)C)cc3)n2)cn1 > 46 µM
COCCn1c(=O)c(C)nc2cnc(N3CCOCC3)nc21 > 46 µM
Cc1noc(C)c1C(=O)N1CCC[C@@]2(CCN(Cc3nccs3)C2)C1 > 46 µM
COc1cccc(Cn2c(=O)c(-c3ccccc3)nc3cnc(N4CCN(C)CC4)nc32)c1 > 46 µM
COc1ccc(-c2nc3cnc(OCc4ccccc4)nc3n(CCC#N)c2=O)cc1 > 46 µM
COc1cccc(Cn2c(=O)c(-c3cc(F)cc(F)c3)nc3cncnc32)c1 > 46 µM
CN(C)c1nc(-c2ccccc2C(F)(F)F)nc2ccccc12 > 46 µM
COc1ncc2nc(C)c(=O)n(Cc3ccc(F)cc3)c2n1 > 46 µM
COc1ccc2[nH]cc(CCNc3ccnc(-c4cccnc4)n3)c2c1 > 46 µM
O=C(c1cccc(F)c1)N1CCC2(CC1)CN(c1ccc(-c3ccccc3)cc1)C2 > 46 µM
CCn1cc(C(=O)O)c(=O)c2cc(F)c(N3CCN[C@@H](C)C3)c(F)c21 > 46 µM and > 20.6 µM
COCC(=O)N1CCC2(CCN(Cc3ccccc3)CC2)CC1 > 46 µM
CS(=O)(=O)Nc1cccc(-c2cncnc2Nc2ccccc2)c1 > 46 µM
c1cncc(-c2nc(NCCN3CCOCC3)c3ccccc3n2)c1 > 46 µM
O=C(c1ccncc1)N1CCC[C@@]2(CCN(Cc3cc(C(F)(F)F)cc(C(F)(F)F)c3)C2)C1 > 46 µM
COc1ccc(CNc2nc(-c3ccc(N(C)C)cc3)nc3ccccc23)c(OC)c1 > 46 µM
CS(=O)(=O)Nc1cccc(-c2ccc3ncnc(NCc4cccnc4)c3c2)c1 > 46 µM
O=c1c(-c2ccccc2)nc2cncnc2n1C1CC1 > 46 µM
FC(F)(F)c1ccccc1-c1ccc2ncnc(NCc3cccs3)c2c1 > 46 µM
COc1ccc(-c2nc3cnc(Nc4cccc(OC)c4)nc3n(Cc3cccs3)c2=O)cc1 > 46 µM
Cn1cccc1C(=O)N1CCC2(CCCN(C(c3ccccc3)c3ccccc3)C2)CC1 > 46 µM
